The text below walks through data of PubChem BioAssay AID624404 (Broad Institute, 2012).

Each structure is given as a SMILES string. Out of some 1,800 compounds screened, about 710 (39%) were called active. About 28% were inconclusive and are not listed. These entries were drawn from the full list. Results with a measured potency or affinity are listed apart. Values without a mark were called inactive.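 How the source made its calls: active means luciferase signal rise whose fitted curve crosses a set activity limit at or below the top valid tested dose; inconclusive means flat fit with 30 to 70% rise, or poor fit; inactive means signal falling, flat within 30%, or crossing above top dose.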

This assay in a line: luciferase activators in glycosylation-insensitive reporter cells, dose response, counter-screen for N-linked glycosylation inhibitor project, D54 LucT cells, luminescence, cherry pick (AID 624404).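 Further: 0% = median neutral control signal and 100% = twice that signal.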 Particulars: D54 LucT luciferase reporter counterscreen, 24 h; series mostly up to 19.5 µM; activity increase (luciferase signal): at the top concentration. For orientation: The purpose of a counterscreen is to sort out artefacts and off-target activity.
Regarding `N#CCC(CNc1ncc(C(F)(F)F)cc1Cl)OC(=O)c1ccc(Cl)cc1Cl` (stereo not given), the “activity increase (luciferase signal)” value is 13.4%. In the case of `C/C(=N/NC(=O)c1cccs1)c1ccc(NC(=O)COc2ccc(Cl)cc2Cl)cc1`, the “activity increase (luciferase signal)” value was 13.5%.

In the case of `CCOc1ccc(Br)cc1C1=NN(C(C)=O)C(c2ccc([N+](=O)[O-])s2)O1` (stereo not given), the “activity increase (luciferase signal)” value is 30%. In the case of `CN(C)S(=O)(=O)c1ccc(N2CCCC2)c(C(=O)Nc2cccc(F)c2)c1`, the “activity increase (luciferase signal)” value is 17.2%. Under `COc1ccc(S(=O)(=O)Nc2cc3c(cc2C(C)=O)OCO3)cc1` stands 40.6%. On to `O=C(Nc1cccc(F)c1)c1cc(S(=O)(=O)N2CCOCC2)ccc1N1CCCC1`, for which the “activity increase (luciferase signal)” value is 5.41%.

As for `CN(C)S(=O)(=O)c1ccc(N2CCCC2)c(C(=O)Nc2ccccc2)c1`, the “activity increase (luciferase signal)” value was 4.45%. For `CC1=C(n2ccnc2)CCC1=O` the value was 20.5%. On to `O=C1CC(c2ccccc2F)c2cc3c(cc2N1)CCC3` (stereo not given), for which the “activity increase (luciferase signal)” value is 32.1%.

`CC(C)(C)c1nnc2sc(SCC(=O)c3ccc4c(c3)OCCO4)nn2c1=O`: the “activity increase (luciferase signal)” value is -0.962%.

For `CN(C)CCc1cc2c(c3c1ccc1ccccc13)OCO2`, the “activity increase (luciferase signal)” value was -9.59%.

On to `COc1ccccc1C1CC(=O)Nc2cc3c(cc21)OCCO3` (stereo not given), for which the “activity increase (luciferase signal)” value is 7.01%. Under `COC(=O)c1sc(N)c(C(=O)OC)c1COC(=O)c1c(C)noc1C` stands 41.7%; under `Cc1[nH]c2ccc(C(=O)OC(C)C(=O)NCc3ccccc3)cc2c1C` (stereo not given), 20.7%; under `COc1cccc(-c2nc(N3CCN(C)CC3)c3ccccc3n2)c1O`, 30.5%. Regarding `O=C(CNc1cccc2ccccc12)N/N=C/C(Br)=C/c1ccccc1`, the “activity increase (luciferase signal)” value is 33.3%. Consider `O=C(N/N=C/C(Br)=C/c1ccccc1)c1cc(-c2ccco2)[nH]n1`, for which the “activity increase (luciferase signal)” value was 31.3%. For `Cc1nc2c3cc(F)ccc3n(Cc3ccc(F)cc3)c2s1`, the “activity increase (luciferase signal)” value is 23.6%. For `CCCn1nc(C(=O)N2CC(=O)Nc3ccccc32)c2ccccc2c1=O` the value was 30.2%; for `COc1ccc2nc(SCC(=O)NC3CCCC3)c(C)cc2c1`, 34.9%; for `CCOc1ccc2nc(NCCNC(=O)Nc3cccc(C)c3)c(C#N)cc2c1`, 12.9%. Take `OCCNc1c2ccccc2nc2ccccc12`: the “activity increase (luciferase signal)” value is -24%. Regarding `Cc1cc(/C=C2\Sc3ccccc3N2C)cc(C)[n+]1CC1CCCO1` (stereo not given), the “activity increase (luciferase signal)” value was -30.6%. `COc1ccc(C(=O)C=Cc2ccc(OCc3ccccc3)c(OC)c2)cc1OC`: the “activity increase (luciferase signal)” value is 45.9%. For the compound `CC(C)CC(NC(=O)c1ccc(Cl)cc1)C(=O)OCC(=O)c1ccc2c(c1)NC(=O)CO2` (stereo not given), the “activity increase (luciferase signal)” value was 19.6%. For `CC[C@H](C)[C@H](NC(=O)c1ccc(Cl)cc1)C(=O)OCC(=O)c1ccc2c(c1)NC(=O)CO2` the value was -25.4%; for `O=C(/C=C/c1cccnc1)c1ccc(F)c(F)c1`, 12.5%; for `C=CCn1cccc(/C=C/C(=O)c2ccc(C(C)(C)C)cc2)c1=S`, -49.2%.

Turning to `CNc1ccc(Br)cc(C(=O)/C=C/c2ccc(Cl)cc2Cl)c1=O`, the “activity increase (luciferase signal)” value was 11.2%.

On to `Cc1ccc(-c2nn(-c3ccccc3)cc2NC(=O)CCl)cc1`, for which the “activity increase (luciferase signal)” value is -50%. `Cc1ccc(C(=O)CSc2nn3c(=O)c(C(C)(C)C)nnc3s2)cc1`: the “activity increase (luciferase signal)” value is 23.5%. With `CN(C)C(=O)c1cccc(-c2cnc3c(NC=O)cc(-c4ccccc4Cl)cn23)c1`, the “activity increase (luciferase signal)” value is 51.8%.

`COc1ccccc1-c1cc(NC=O)c2ncc(-c3cccc(C(C)=O)c3)n2c1`: the “activity increase (luciferase signal)” value was -15.7%. Under `Nc1ccc(-c2cc(NC=O)c3ncc(-c4cccc(C(F)(F)F)c4)n3c2)cn1` stands 7.33%; under `COc1ccc(F)cc1-c1cc(NC(C)=O)c2ncc(-c3cc(OC)c(OC)c(OC)c3)n2c1`, -10.8%; under `CCOc1cc(S(=O)(=O)NCc2ccc(OC)cc2)c(OCC)cc1-n1cnnn1`, 29%. For `Oc1ccc(N=Nc2ccccc2)o1`, the “activity increase (luciferase signal)” value is 15.2%. As for `O=C(Nc1cccc(C(F)(F)F)c1)c1sc(Cl)nc1C(F)(F)F`, the “activity increase (luciferase signal)” value was -21.3%.

Take `CC(C)c1ccc(NC(=O)[C@@H](NC(=O)N2CC(=O)Nc3ccccc32)C(C)C)cc1`: the “activity increase (luciferase signal)” value was 49.1%. For `O=C(CNC(=O)N1CC(=O)Nc2ccccc21)NCCCc1ccccc1`, the “activity increase (luciferase signal)” value was 37.6%. As to `Cn1ncc2c(O/N=C(\N)c3ccc(C(F)(F)F)cc3)ncnc21`, the “activity increase (luciferase signal)” value was 9.8%. Consider `CC(/C=N/NC(=O)c1cc(-c2ccc(C)s2)[nH]n1)=C\c1ccccc1`, for which the “activity increase (luciferase signal)” value is 57%. Consider `CN(C)CCCN1C(=O)c2cccc3cccc(c23)C1=O`, for which the “activity increase (luciferase signal)” value is 66.1%. Turning to `Cc1cc(NC(=O)COC(=O)c2ccc(S(=O)(=O)N3CCCc4ccccc43)cc2)no1`, the “activity increase (luciferase signal)” value was -2.94% [at 5 µM].

Regarding `CCOc1ccccc1C1CC(=O)Nc2cc3c(cc21)OCCO3` (stereo not given), the “activity increase (luciferase signal)” value is -7.85%.

Consider `CCOC(=O)Cc1csc(/N=C/c2c(O)n(-c3ccc(C)c(C)c3)c(=O)c3ccccc23)n1`, for which the “activity increase (luciferase signal)” value is 48.7%.

Consider `Cc1cc(O)c(NC(=O)c2cc([N+](=O)[O-])ccc2Cl)cc1C`, for which the “activity increase (luciferase signal)” value was 5.97%. As to `CC(=O)Nc1sc(C)c(C)c1C(=O)OCC(=O)N(CC(C)C)c1c(N)n(Cc2ccccc2)c(=O)[nH]c1=O`, the “activity increase (luciferase signal)” value was -15.8%. Under `CC(=O)Nc1sc(C)c(C)c1C(=O)OCC(=O)Nc1cccc(C)c1` stands 35.9%. As to `O=C1c2cccc3cccc(c23)C(=O)N1CC1CCN(CC(O)COCc2ccc3c(c2)OCO3)CC1` (stereo not given), the “activity increase (luciferase signal)” value is -18.8%. Turning to `CN(C)c1ccc(C(C[N+](=O)[O-])c2c(N)n(C)c(=O)n(C)c2=O)c(F)c1C#N` (stereo not given), the “activity increase (luciferase signal)” value is -29.9%.

For the compound `Cc1ccc(-c2cnc(C3CC3)o2)cc1S(=O)(=O)Nc1ccccc1`, the “activity increase (luciferase signal)” value is 28.3%. For the compound `COc1ccc(Oc2ccc(/C=C/C(=O)c3cccc(OC)c3)cc2[N+](=O)[O-])cc1`, the “activity increase (luciferase signal)” value is -28.9%. On to `CCNc1ccc(Br)cc(C(=O)/C=C/c2ccc(Cl)cc2)c1=O`, for which the “activity increase (luciferase signal)” value was -4.89%. Consider `Cc1[nH]nc2c1C(c1cccc(O)c1)C1=C(CC(C)(C)CC1=O)N2` (stereo not given), for which the “activity increase (luciferase signal)” value is -7.35%. As to `O=C(NCCc1ccc(F)cc1)c1coc(=O)c(Br)c1`, the “activity increase (luciferase signal)” value is 14.3%.

Turning to `Cc1cc(NC(=O)CSc2nc(-c3ccco3)cc(C(F)(F)F)n2)no1`, the “activity increase (luciferase signal)” value was 26.8%. As to `COc1ccc(CCn2c(=N)c(C(=O)NCc3ccco3)cc3c(=O)n4ccccc4nc32)cc1OC`, the “activity increase (luciferase signal)” value is -3.36%. In the case of `Cc1cccc2[nH]c3c(N4CCC5(CC4)OCCO5)ncnc3c12`, the “activity increase (luciferase signal)” value was 17%.

Take `COc1ccc(CNC(=O)C2Cc3c(-c4ccc5c(c4)OCO5)ccnc3O2)cc1OC` (stereo not given): the “activity increase (luciferase signal)” value is 41.1%.

`COC(=O)c1cc(=O)n(Cc2ccc3c(c2)OCO3)c(=Nc2ccc(F)c(Cl)c2)s1`: the “activity increase (luciferase signal)” value is -55.3%. With `COc1ccc(-c2nc3c(C(=O)NCCN(C)C)cccc3c3ccccc23)cc1`, the “activity increase (luciferase signal)” value was 22.2%. Under `COc1cccc2nc3c(C(=O)NCCN(C)C)cccc3cc12` stands -3.74%; under `CCN(c1ccccc1)S(=O)(=O)c1ccc(C(=O)NC2CCN(Cc3ccccc3)CC2)cc1`, -0.543%; under `Nc1nc(=S)c2ncn(C3OC(CO)C(O)C3O)c2[nH]1` (stereo not given), 23.6%.
